Assay outcomes from PubChem BioAssay.
This is one part of a sample in which hits are shown more often than they occur.
CBX7 inh – CBX7 chromodomain binding inhibitors, primary screen, biochemical, AlphaScreen; AlphaScreen His6-CBX7 / biotin-H3K27me3 peptide binding; active compounds read low; normalised signal (fraction of DMSO) (test concentration not listed); actives 1.1% (n = 66,000); AID 1224903, 2016; in the data active = normalised signal below about 0.5
Target sequence (O95931 whole entry, looked up): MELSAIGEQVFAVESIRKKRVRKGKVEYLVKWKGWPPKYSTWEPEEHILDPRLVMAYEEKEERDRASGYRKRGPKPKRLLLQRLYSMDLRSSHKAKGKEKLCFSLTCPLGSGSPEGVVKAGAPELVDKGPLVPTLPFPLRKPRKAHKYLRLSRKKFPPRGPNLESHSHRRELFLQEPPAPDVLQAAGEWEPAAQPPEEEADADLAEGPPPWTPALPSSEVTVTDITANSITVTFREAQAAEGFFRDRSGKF
Hits are given with their value; ! = not active in a repeat.

What do the screens show for `CCCN1CCN(CCCNC(=O)COc2ccc3c(c2)C(=O)CC(C)(C)O3)CC1`?
CBX7 inh: inactive

How did CCN(CC)S(=O)(=O)c1ccc(C(=O)Nc2nnc(-c3ccccc3Cl)o2)cc1 do in these assays?
CBX7 inh: inactive

Results for Cc1ccc(NC2c3ccccc3C(=O)N2Cc2ccccc2)cc1 (configuration not stated) ?
CBX7 inh: inactive

How did CCOc1ccc2c(c1)c(=O)c(S(=O)(=O)c1ccccc1)cn2CC(=O)Nc1cc(C)ccc1C do in these assays?
CBX7 inh: inactive

What do the screens show for `Cc1nccc2[nH]c(=O)c(C(=O)NC3CCN(Cc4ccccc4)CC3)cc12`?
CBX7 inh: inactive

Results for N#Cc1nc(COc2cccc(Cl)c2)oc1N1CCCCCC1 ?
CBX7 inh: 0.45

Results for Cc1ccc2c(c1)N(C(C)C(=O)NCc1ccccn1)C(=O)CO2 (configuration not stated) ?
CBX7 inh: 0.25

What do the screens show for `O=c1[nH]c2ccc(NCc3ccc(OCc4ccc(Cl)cc4)cc3)cc2[nH]1`?
CBX7 inh: inactive

How did CN(C1CCCCC1)S(=O)(=O)c1ccc(C(=O)Nc2nc(-c3ccccn3)cs2)cc1 do in these assays?
CBX7 inh: inactive

What do the screens show for `COCCNC(=O)CNC(=O)c1nn(-c2ccc(OC)c(Cl)c2)c(=O)c2ccccc12`?
CBX7 inh: inactive

What do the screens show for `COc1ccc(-c2cn(-c3ccc(Cl)cc3)c(SCC(=O)Nc3ccc(F)cc3)n2)cc1OC`?
CBX7 inh: 0.45

How did COc1ccc2c(c1)CCc1c(C(=O)N3CCN(Cc4ccccc4)CC3)noc1-2 do in these assays?
CBX7 inh: inactive

How did Cc1onc(-c2ccccc2)c1C(=O)NCCCn1ccnc1 do in these assays?
CBX7 inh: inactive

What do the screens show for `COc1ccc(-n2cnc3cc(NCc4ccccc4OC)ccc32)cc1`?
CBX7 inh: 0.31

Results for CCC(=O)Nc1nc(C)c(-c2csc(Nc3ccc(C(=O)O)cc3)n2)s1 ?
CBX7 inh: 0.088!

Results for CCOc1ccccc1NC(=O)c1c(NCc2ccncc2)sc2c1CCC2 ?
CBX7 inh: inactive

What do the screens show for `O=C(NCc1ccc2c(c1)OCO2)c1cnc2ccccn2c1=O`?
CBX7 inh: inactive

Results for CC(C)Cc1cc(C(=O)Nc2cccc(Cl)c2)no1 ?
CBX7 inh: inactive

Results for O=C(Nc1ncc(-c2ccccc2)s1)c1ccc(S(=O)(=O)N2CCCCC2)cc1 ?
CBX7 inh: inactive

How did CCOc1cccc(CNc2ccc3[nH]c(=O)[nH]c3c2)c1OCc1ccc(Cl)cc1 do in these assays?
CBX7 inh: 0.445

How did Clc1ccc(Nc2nc(-c3ccncc3)cs2)cc1 do in these assays?
CBX7 inh: inactive

Results for NC(=O)c1nnn(-c2nonc2N)c1CSc1nc2ccccc2o1 ?
CBX7 inh: inactive

What do the screens show for `COc1ccccc1NC(=O)c1c(C)nn(-c2ccccc2)c1Cl`?
CBX7 inh: inactive

How did CCOC(=O)c1cnc2c(C)cccc2c1Nc1ccc(F)cc1 do in these assays?
CBX7 inh: inactive

Results for CC1CCN(CCCNC(=O)CCn2nc(-c3ccccc3)ccc2=O)CC1 ?
CBX7 inh: inactive

How did O=C(CSc1nccn1-c1ccc(F)cc1)Nc1cccc(Cl)c1 do in these assays?
CBX7 inh: inactive

What do the screens show for `CCc1ccc(-c2cn(-c3ccc(C)c(Cl)c3)c(=O)[nH]2)cc1`?
CBX7 inh: inactive

What do the screens show for `O=C(CC(C(=O)N1CCc2ccccc21)n1ccnc1)NCCCN1CCOCC1` (configuration not stated)?
CBX7 inh: inactive

How did COc1ccccc1CNc1ccc2c(c1)ncn2-c1ccccc1OC do in these assays?
CBX7 inh: inactive

How did O=C(CC(C(=O)N1CCc2ccccc21)n1ccnc1)NCCN1CCCCCC1 (configuration not stated) do in these assays?
CBX7 inh: 0.336

What do the screens show for `COc1ccc(CCn2c(=O)c3cccnc3n(Cc3cccc(C(F)(F)F)c3)c2=O)cc1OC`?
CBX7 inh: inactive

How did COc1cccc(-c2nc(SCC(=O)NC3CCCC3)c(-c3ccc(C)cc3)[nH]2)c1 do in these assays?
CBX7 inh: inactive

What do the screens show for `CCC(C(=O)N1CC(=O)Nc2ccc(C)cc2C1c1ccc(F)cc1)c1ccccc1` (configuration not stated)?
CBX7 inh: inactive

Results for Cc1cc(C)cc(CC2CC(=O)N(c3cc(C)on3)C2=O)c1 (configuration not stated) ?
CBX7 inh: inactive

Results for N#Cc1nc(COc2ccccc2)oc1N1CCCCC1 ?
CBX7 inh: inactive

How did CCc1cccc(C)c1NC(=O)CCCN1C(=O)c2cccnc2C1=O do in these assays?
CBX7 inh: inactive

What do the screens show for `O=C(Nc1ccc(Cl)cc1)N1CCN(c2ccc3nncn3n2)CC1`?
CBX7 inh: inactive

What do the screens show for `CCCc1noc(-c2cc(-c3ccncc3)nc3ccccc23)n1`?
CBX7 inh: 0.44

How did Clc1ccc(C(c2ccc(Cl)cc2)N2CCN(CCCc3c[nH]c4ccccc34)CC2)cc1 do in these assays?
CBX7 inh: inactive

What do the screens show for `Cc1ccc(Nc2nc(-c3ccc(-c4ccccc4)cc3)cs2)cc1Cl`?
CBX7 inh: inactive
